Screening data (PubChem BioAssay)
D3 antag: qHTS of D3 Dopamine Receptor Antagonist: qHTS; D(3) dopamine receptor (Homo sapiens), P35462; D3R cells, DiscoveRx beta-arrestin luminescence, antagonist mode; active compounds read low; max response, negative = inhibition, %; 2.5% of 360,000 active; AID 652054, 2013; in the data active = max response below about -50%; inconclusive = no clear call, values can overlap the other calls; note: % is set by controls: 0 for no effect and ±100 for the full control effect
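Cells plated overnight at 1500 cells/well, then exposed to library compounds with dopamine controls for 90 minutes at 37 degrees C. DiscoveRx reagent added for 30–60 minutes at room temperature; luminescence read, quantitative HTS format.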
Giardia killer: Small Molecules that selectively kill Giardia lamblia: qHTS; Giardia lamblia trophozoite viability; activity change, % at 7.66 µM, hits read low; 0.15% of 340,000 active; in the data active = activity change below about -80%; inconclusive = between about -30% and that limit;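 note: parasites exposed to compound for two days anaerobically before the ATP read; % is set by controls: 0 for no effect and ±100 for the full control effect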
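Luminescence from cellular ATP indicates surviving trophozoites (100 cells/well) following 48 hrs anaerobic compound treatment at 37 deg C; signal develops 15-30 min at room temperature.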
DRD3 agonist: qHTS of D3 Dopamine Receptor Agonist: qHTS; 0.58% of 410,000 active; AID 652048, 2013; max activation, %; D3R DiscoveRx beta-arrestin cells, luminescence, 90 min; in the data active = max activation above about 30%; note: 0% is about no effect
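Agonist mode: compounds and dopamine controls were applied to plated cells for 90 min at 37 degrees C after an overnight attachment at 1500 cells/well. Luminescent read-out followed 30 - 60 minutes at room temperature with DiscoveRx detection reagent.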
B2AR arrestin: qHTS assay of beta-arrestin-biased ligands of beta2-adrenergic receptor. Beta-2 adrenergic receptor (Homo sapiens), P07550. beta-arrestin recruitment to beta2AR, cell-based reporter. Potency, µM (highest dose often 46.1 µM), without a hit: at the top dose activation, actives largely listed as activators. 0.02% of 330,000 active; active = well fitted activation curve with a large enough effect; inconclusive = small, poorly fitted or top-dose-only effect;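 note: potency is the fitted concentration of half-maximal effect; 0% = DMSO controls and full agonism = EC100 isoproterenol or metaproterenol; nearly all actives have a fitted effect of over 65% in size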
Target sequence (P07550 whole entry, looked up): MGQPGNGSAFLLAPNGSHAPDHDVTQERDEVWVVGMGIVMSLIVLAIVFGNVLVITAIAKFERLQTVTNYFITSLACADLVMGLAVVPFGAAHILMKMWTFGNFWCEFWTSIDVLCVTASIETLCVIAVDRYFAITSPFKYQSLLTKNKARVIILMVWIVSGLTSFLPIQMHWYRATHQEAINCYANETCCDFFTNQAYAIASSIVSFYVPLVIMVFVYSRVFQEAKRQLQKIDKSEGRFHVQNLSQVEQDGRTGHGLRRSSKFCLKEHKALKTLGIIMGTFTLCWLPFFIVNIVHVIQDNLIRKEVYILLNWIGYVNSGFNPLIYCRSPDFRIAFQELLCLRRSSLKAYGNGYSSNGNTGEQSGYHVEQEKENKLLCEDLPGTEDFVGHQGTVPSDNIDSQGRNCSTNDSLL
Numbers without * were called inactive. Shown are actives, neighbours in structure and some others; about 2.8% of the full set was active somewhere.

What do the screens show for `Cc1sc2nc(C3CC3)nc(SCC(=O)N3CCc4ccccc4C3)c2c1C`?
D3 antag: 50; Giardia killer: 1; DRD3 agonist: 46*; B2AR arrestin: 0%

Results for Cc1ccc(S(=O)(=O)/N=C(/c2ccccc2)N2CCOCC2)cc1 ?
D3 antag: 7; Giardia killer: 35; DRD3 agonist: 36*; B2AR arrestin: 0%

How did CCOC(=O)C1CCCN(C/C=C/c2ccccc2[N+](=O)[O-])C1 (stereo unspecified) do in these assays?
D3 antag: -64*; Giardia killer: 15; DRD3 agonist: -30; B2AR arrestin: 1%

What do the screens show for `CCCn1c(SCC(=O)Nc2ccccc2-c2ccccc2)nnc1-c1ccoc1C`?
D3 antag: 6; Giardia killer: 6; DRD3 agonist: -1; B2AR arrestin: 1%

Results for COc1ccccc1C(=O)Nc1cc2c(cc1N1CCOCC1)n(C)c(=O)n2C ?
DRD3 agonist: -13

Results for COc1ccccc1C(=O)Nc1cccc(OCc2cc(=O)n3ccccc3n2)c1 ?
DRD3 agonist: -19

How did O=c1ccn([C@@H]2O[C@H](CNS(=O)(=O)c3csc(-c4ccno4)c3)[C@@H](O)[C@H]2O)c(=O)[nH]1 do in these assays?
D3 antag: 16; Giardia killer: -18; DRD3 agonist: 44*

How did Cc1ccc2occ(-c3cc(-c4ccc(Cl)cc4)nc4c3COc3ccccc3-4)c(=O)c2c1 do in these assays?
DRD3 agonist: -7

What do the screens show for `CCC(C)NCCOc1ccccc1C` (stereo unspecified)?
D3 antag: -67*; Giardia killer: -14; DRD3 agonist: -34; B2AR arrestin: -1%

Results for Clc1ccccc1-c1nn2c(-c3cc(-c4ccccc4)n[nH]3)nnc2s1 ?
Giardia killer: 3

Results for COc1ccc(N2CCN(CC(O)COc3ccccc3[N+](=O)[O-])CC2)cc1 (stereo unspecified) ?
D3 antag: -54*; Giardia killer: 4; DRD3 agonist: -12; B2AR arrestin: 0%

Results for COc1ccc(/C(C)=N/NC(=O)Cn2nc([N+](=O)[O-])cc2C)cc1 ?
D3 antag: 1; Giardia killer: 1; DRD3 agonist: 51*; B2AR arrestin: -1%

What do the screens show for `O=C(c1ccc([N+](=O)[O-])cc1)N1CCC(Cc2ccccc2)CC1`?
D3 antag: -8; Giardia killer: 9; DRD3 agonist: 0; B2AR arrestin: 0%

What do the screens show for `Cc1cccnc1C(NC(=O)C1CCN(Cc2ccccc2)CC1)c1ccc(F)cc1` (stereo unspecified)?
D3 antag: -55*; DRD3 agonist: -12

What do the screens show for `O=C(COC(=O)c1ccc([N+](=O)[O-])o1)Nc1ccc(N2CCOCC2)cc1`?
D3 antag: 2; Giardia killer: -5; DRD3 agonist: -3; B2AR arrestin: 0%

How did CC[C@@]12C(=O)N(c3cccc(Br)c3)C(=O)N1[C@H](c1ccc(Cl)cc1)[C@@H]1C(=O)N(C3CCCCC3)C(=O)[C@@H]12 do in these assays?
D3 antag: 38; Giardia killer: -11; DRD3 agonist: 1; B2AR arrestin: -1%

Results for CCCOc1ccc(CC(=O)NNC(=S)Nc2ccccc2)cc1Br ?
D3 antag: -56*; Giardia killer: -3; DRD3 agonist: 6; B2AR arrestin: -1%

How did CCN1C(=O)/C(=C\N2CCN(C)CC2)SC1=S do in these assays?
D3 antag: -5; Giardia killer: 5; DRD3 agonist: -5; B2AR arrestin: -1%

Results for CCOc1cccc(/C=C/c2ccc3cccc(O)c3n2)c1OC ?
D3 antag: -83*; Giardia killer: -13; DRD3 agonist: -24; B2AR arrestin: inconclusive

What do the screens show for `Cc1cc(-c2cc(C(=O)NCc3ccccc3)on2)nc(S(C)(=O)=O)n1`?
D3 antag: -65*; Giardia killer: -2; DRD3 agonist: -31; B2AR arrestin: -1%

Results for COc1ccc(-c2noc(CCC(=O)N3CCN(c4ccccc4OC)CC3)n2)cc1 ?
D3 antag: 67; Giardia killer: 5; DRD3 agonist: 15; B2AR arrestin: -1%

How did O=c1[nH][nH]c(C(F)(F)F)c1C=NCc1cccc(Cl)c1 do in these assays?
D3 antag: -88*; Giardia killer: -5; DRD3 agonist: -4; B2AR arrestin: 0%

Results for CC(=O)NC(c1ccccc1)c1cc([N+](=O)[O-])c2cccnc2c1O (stereo unspecified) ?
D3 antag: inconclusive; Giardia killer: -16; DRD3 agonist: -4; B2AR arrestin: 0%

Results for CCN(CC)CCSc1nc2ccccc2n1Cc1ccccc1 ?
D3 antag: -54*; Giardia killer: -2; DRD3 agonist: -17; B2AR arrestin: -1%

Results for CCc1ccc(C(=O)Nc2nc3ccccc3[nH]2)cc1 ?
D3 antag: -14; Giardia killer: -94*; DRD3 agonist: -2; B2AR arrestin: -1%

Results for S=C(Nc1ccccc1Cl)N1CCCCC1 ?
D3 antag: 13; Giardia killer: -25; DRD3 agonist: -5; B2AR arrestin: -1%

What do the screens show for `CC(=O)c1sc2nc(-c3ccc(C)cc3)c3c(c2c1N)CCCC3`?
D3 antag: 68; Giardia killer: 3; DRD3 agonist: 52*; B2AR arrestin: -1%

How did CCCCNC(=O)C1CCN(C/C(C)=C/c2ccccc2)CC1 do in these assays?
D3 antag: -66*; Giardia killer: 5; DRD3 agonist: -13; B2AR arrestin: 0%

How did O=C(CSc1nnc(-c2ccncc2)n1-c1ccccc1)Nc1ccc(Br)cc1 do in these assays?
DRD3 agonist: -9

Results for O=C(/C=C/c1cccnc1)/C=C/c1cccnc1 ?
D3 antag: -102*; Giardia killer: inconclusive; DRD3 agonist: -17; B2AR arrestin: -1%

What do the screens show for `CC(=O)N1CCc2cc(S(=O)(=O)NC(Cc3ccccc3)C(=O)Nc3cc(C)cc(C)c3)ccc21` (stereo unspecified)?
DRD3 agonist: -4

How did CCc1ccc(NC(=O)CN2C(=O)C3CCCN3c3ccc(S(=O)(=O)N(CC)CC)cc32)cc1 (stereo unspecified) do in these assays?
DRD3 agonist: -2

Results for Cc1cccnc1C(NC(=O)C1CCN(CCCOc2ccccc2)CC1)c1ccc(F)cc1 (stereo unspecified) ?
D3 antag: -105*; DRD3 agonist: -27

How did Cc1ccc(-n2c(SCC(=O)N3CCOCC3)nnc2-c2ccncc2)cc1 do in these assays?
D3 antag: -76*; Giardia killer: 9; DRD3 agonist: 7; B2AR arrestin: -1%

How did Brc1ccc(CN2CCN(c3ccccc3)CC2)o1 do in these assays?
D3 antag: -20; Giardia killer: 3; DRD3 agonist: 4; B2AR arrestin: 0%

What do the screens show for `CC1(Oc2cccc(C#N)c2)CCN(Cc2ccccc2OC(F)F)C1` (stereo unspecified)?
D3 antag: -89*; DRD3 agonist: -10
